Laboratory results as given in PubChem BioAssay AID598 (SRMLSC, 2007).
The whole screen tested about 85,000 compounds, of which about 5,100 (6%) were called active. Shown is part of a subset that was picked to be rich in actives. A number with no mark means an inactive call.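 How the source made its calls: active means viability at or below 40%; inactive means viability above 40%.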

Assay: proliferation blockers of H69AR lung cancer cells, primary screen, cell-based, human, 86K library (AID 598);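 further: multidrug resistant small cell line overexpressing MRP-1 efflux transporter; 100% = mean luminescence of untreated control wells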
Settings: H69AR lung tumor viability, ATP luminescence, 72 h; at 10 µM; hits give low values

SMILES | viability
CCCn1c(C)cc(C(=O)COC(=O)c2c(C)nn(-c3ccccc3)c2C)c1C | 100%
FC(F)(F)c1nnc2ccc(N3CCN(c4ccccc4)CC3)nn12 | 92.5%
Cc1ccc(NC(=O)CCN2CCc3ccccc3C2)cc1 | 79.4%
CCOC(=O)c1cc2ccccc2nc1C | 101%
COc1c(F)c(F)c(C(=O)O)c(Nc2ccccc2C)c1F | 98.5%
C#CCN1C(=O)C(O)(CC(=O)c2cc(OC)ccc2OC)c2ccccc21 (stereo not given) | 17.6% (active)
COc1ccccc1C(c1nnnn1C(C)(C)C)N1CCN(Cc2ccccc2)CC1 (stereo not given) | 85.2%
CC(C)N1C(=S)SC(C)(C)C1n1oc(=O)n(-c2ccc(Cl)c(Cl)c2)c1=O (stereo not given) | 97.1%
CCn1c(C)nc2cc(C(=O)NNS(=O)(=O)c3ccc(C)cc3C)ccc21 | 95.5%
O=c1c2ccccc2nc(CSc2nnnn2-c2ccccc2)n1-c1ccccc1 | 15.1% (active)
C=C(C)COc1ccc(-c2n[nH]c(C)c2-c2ccccc2OC)c(O)c1 | 39.9% (active)
Cc1ccc(NC(=O)N2CCC(O)(c3cccnc3)CC2)cc1 | 78.4%
Cc1ccc(OCC(=O)Nc2ccc(-c3nnc(-c4ccco4)o3)cc2)cc1 | 90.5%
COc1ccc(N2CCN(C(c3cc4ccc(C)cc4[nH]c3=O)c3nnnn3C3CCCC3)CC2)cc1 (stereo not given) | 86.9%
O=C(c1ccc(Cl)cc1)c1ccc(OCC(O)CN2CCCCC2)cc1 (stereo not given) | 64.1%
Cc1ccc(/C=N/NC(=O)Cn2nc(C)c(Br)c2C)o1 | 102%
O=C(OCC#CCSc1nnc(-c2ccncc2)o1)c1sc2ccccc2c1Cl | 2.76% (active)
CCCn1nnc2sc3c(c2c1=O)CCC(C)C3 (stereo not given) | 96.7%
CCOc1cc2[nH]c(=S)n(CCN3CCCCC3C)c(=O)c2cc1OCC (stereo not given) | 82.5%
O=C(CN1CCN(S(=O)(=O)/C=C/c2ccccc2)CC1)NC(=O)NCc1ccco1 | 93.8%
CCCCN(CC)CCNC(=O)c1[nH]c(C)c(C(C)=O)c1C | 101%
CCn1c(SCC(=O)Nc2nc3ccc(OC)cc3s2)nnc1-c1ccoc1C | 58.8%

SMILES | viability
CCC(c1nnnn1Cc1ccco1)N(CCc1ccccc1)Cc1cc2cccc(C)c2[nH]c1=O (stereo not given) | 67.3%
CCCCN(CC)CCCNC(=O)CS(=O)(=O)Cc1nc(-c2cccc(OC)c2)oc1C | 88.1%
CCOC(=O)c1nnn(-c2nonc2-n2cccc2)c1CN1CCC(C(=O)OCC)CC1 | 70.5%
COC(=O)CNC(=O)c1ccccc1F | 85.2%
O=C1CC(C(F)(F)C(F)(F)C(F)(F)C(F)(F)F)=Nc2ccccc2N1 | 92.7%
O=C(CCc1ccccc1)NCc1cccnc1 | 97.5%
CN(C)C(=O)c1cc(Br)ccc1Cl | 100%
CCOc1ccccc1N=C1NC(=O)CS1 | 85.9%
COc1ccc(NC(=O)Nc2ccc3nc(C)c(C)nc3c2)cc1 | 90.7%
COc1ccc(C(=O)Nc2ccc(S(=O)(=O)NC(C)C)cc2)cc1 | 97.9%
Cc1cccc(C)c1NC(=O)CSc1nnc(-c2ccccc2)n1Cc1ccc2c(c1)OCO2 | 72.2%
Cc1ccc(-c2noc(CSc3nnc(-c4ccccc4)n3C)n2)cc1 | 85.9%
C=C1c2cc(CC)ccc2NC(=O)N1c1ccc(C)cc1 | 91.4%
O=C(c1cccc(F)c1)N1CCC(O)(c2cccnc2)CC1 | 88.1%
CCOc1nc(-c2ccc(OC)cc2)ccc1-c1noc(-c2cc(OC)c(OC)c(OC)c2)n1 | 13.9% (active)
c1coc(-c2nc3nc4ccccc4n3nc2-c2ccco2)c1 | 82.6%
CC(=O)Nc1ccc(NC(=O)c2sc3nc4c(c(-c5ccc(C)cc5)c3c2N)CCC4)cc1 | 30.2% (active)
O=C(CC(O)(C(F)(F)F)C(F)(F)F)Nc1ccc(Cl)c(Cl)c1 | 1.49% (active)
Cn1nc(-c2ccccc2)c(-c2nc(-c3ccc(Cl)cc3)no2)c1Cl | 34.3% (active)
CCCc1noc2c1/C(=N\O)CCC2 | 111%
CCCCNC(=O)CSc1nc2n[nH]c(C)c2c(=N)n1-c1cccc(Cl)c1C | 15.5% (active)
COC(=O)c1ccccc1NC(=O)Cc1ccccc1OC | 94.2%

SMILES | viability
CC(OC(=O)CN1C(=O)C2CCCCC2C1=O)C(=O)Nc1ncc(Cl)cc1Cl (stereo not given) | 101%
COC(=O)c1cccc(-n2[nH]nnc2=S)c1 | 87.1%
Cn1c(C(=O)NCCN2CCc3ccccc3C2)cc2c(=O)[nH]c3ccccc3c21 | 61.7%
CCOC(=O)c1c(NC(=O)CCl)sc(C(=O)N(CC)CC)c1C | 2.11% (active)
C=CCn1c(SCC(=O)Nc2nc3ccccc3s2)nnc1-c1ccccc1O | 27.4% (active)
CC(C)CC(N=C1NC(C)(C)Cc2ccccc21)C(=O)O (stereo not given) | 108%
CN(C)S(=O)(=O)c1cccc(C(=O)Nc2cccnc2)c1 | 89.9%
OC(CNCC1CCCO1)Cn1c2ccc(Br)cc2c2cc(Br)ccc21 (stereo not given) | 1.09% (active)
O=C(Nc1ccccc1N1CCN(C(=O)c2ccccc2)CC1)c1ccc2c(c1)OCO2 | 81.8%
CCOC(=O)C1CCN(C(=O)COc2cc(C)c(Br)c(C)c2)CC1 | 35.3% (active)
Cc1ccnc(-n2sc3ccccc3c2=O)n1 | 1.54% (active)
C#CCNc1nc(C(C)C)nc2c1nnn2Cc1ccccc1F | 104%
CCC(c1nnnn1C(C)(C)C)N(Cc1cc2cccc(C)c2n2nnnc12)C1CCCC1 (stereo not given) | 78.9%
CCCc1nnc(NC(=O)c2cccs2)s1 | 102%
O=C(c1cccc(N2CCCC2=O)c1)N1CCOCC1 | 110%
CC1(C)OC(=O)N2CCc3ccccc3C21C (stereo not given) | 91.6%
OC(CN1C2=NCCCN2c2ccccc21)c1ccc(Br)cc1 (stereo not given) | 86.5%
CCC(=O)NCCc1nc2ccccc2n1CC | 95.2%
CC(=O)Nc1ccc(OCC(O)CN2CCN(c3ccccc3Cl)CC2)cc1 (stereo not given) | 100%
CS(=O)(=O)N(CC(=O)N1CCN(c2ccc(F)cc2)CC1)C1CCCCC1 | 92%
Cc1nc(NCCN)c(C#N)c2c1COC(C)(C)C2 | 85%
